Results from PubChem BioAssay AID624037 (The Scripps Research Institute Molecular Screening Center, 2012).
Among all 360,000 compounds or so, about 700 (0.19%) were called active. This is one part of a sample in which actives are shown more often than they occur. Values without a mark were called inactive.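 Rule for the calls: active = activation above the run's mean over test compounds plus 3 SD (cut at about 23% in these data); inactive = the rest.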

What follows are molecules tested against Muscarinic acetylcholine receptor M5 (Homo sapiens) (UniProt P08912) (assay: human M5 muscarinic receptor agonists, primary screen, CHO-K1 cells, Fluo-8 calcium fluorescence (AID 624037;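 note: signal is peak over basal fluorescence ratio across the kinetic read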)). Conditions: CHO-K1 hM5 cells, at 3 µM, hits give high values, 0% DMSO wells, 100% maximal acetylcholine response.
Chain of Muscarinic acetylcholine receptor M5 (Homo sapiens) (P08912 whole entry, looked up): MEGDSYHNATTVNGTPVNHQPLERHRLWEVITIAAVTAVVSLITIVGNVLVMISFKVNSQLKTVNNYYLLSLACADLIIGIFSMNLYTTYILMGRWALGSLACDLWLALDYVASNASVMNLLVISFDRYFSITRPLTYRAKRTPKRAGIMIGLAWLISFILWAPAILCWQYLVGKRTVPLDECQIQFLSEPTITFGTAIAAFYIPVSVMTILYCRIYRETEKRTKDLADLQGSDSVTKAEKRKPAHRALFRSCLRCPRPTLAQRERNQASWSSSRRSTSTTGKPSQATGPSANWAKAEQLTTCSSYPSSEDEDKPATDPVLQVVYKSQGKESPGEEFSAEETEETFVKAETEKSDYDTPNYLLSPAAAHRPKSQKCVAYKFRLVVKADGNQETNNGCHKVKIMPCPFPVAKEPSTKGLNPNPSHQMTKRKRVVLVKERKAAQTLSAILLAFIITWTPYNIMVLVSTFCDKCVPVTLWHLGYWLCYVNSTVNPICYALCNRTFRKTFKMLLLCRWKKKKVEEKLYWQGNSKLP

Compound	activation
Cc1ccc(S(=O)(=O)N2C[C@H]3n4c(=O)ccc(=O)n4C[C@H](OC(=O)NC4CCCC4)[C@@]3(O)C2)cc1	0.5%
Nc1ccc2nc3c(=O)[nH]c(=S)[nH]c3nc2c1	13.3%
CCc1sc(C(=O)N2CCN(CC(=O)Nc3cccc(F)c3)CC2)cc1C	-3.37%
CN(C)c1ccc(C(CNC(=O)c2ccc(F)cc2)c2c[nH]c3ccccc23)cc1 (stereo not given)	-4.52%
CCCCOC(=O)Nc1nccs1	1.28%
O=C(Cn1cc(C(=O)C2CC2)c2ccccc21)Nc1ccccc1Cl	1.64%
COc1ccc(-n2c(C)csc2=S)cc1	-0.99%
COc1ccccc1C(=O)Oc1ccc(N2C(=O)CCC2=O)cc1	-1.29%
O=C(NCC12CC3CC(C1)CC(CNC(=O)N1CCCC1)(C3)C2)N1CCCC1	2.96%
Cc1cc2nc3c(=O)n(Cc4ccccc4)c(=O)[nH]c3nc2cc1N	86.1% (active)
CC(C)(C)OC(=O)C[C@@H]1C/C=C\C[C@@H](CC(=O)NCCO)C(=O)N[C@H](Cc2c[nH]c3ccccc23)COC1=O	-0.08%
Cc1ccc(NC(=O)C(C)c2cccc(C(=O)c3ccccc3)c2)cc1 (stereo not given)	5.38%
CCC1CCCCN1S(=O)(=O)Cc1ccccc1Cl (stereo not given)	-4.8%
Cn1cccc1C(C#N)c1ccccc1C#N (stereo not given)	-3.67%
c1ccc(C(=NNc2nc3ccccc3s2)c2ccccn2)cc1	58.8% (active)
CC(=O)OC(C)C[N+](C)(C)C (stereo not given)	99.8% (active)
CN(C(=O)CN(CCO)CC(=O)N(C)C(C)(C)Cc1ccccc1)C(C)(C)Cc1ccccc1	39.7% (active)
CCC(C(=O)Nc1ccc(C(C)C)cc1)c1ccccc1 (stereo not given)	35.8% (active)
COc1ccc(CCNC(=S)N2CCN(S(=O)(=O)c3ccc(F)cc3)CC2)cc1	-3.34%
Cc1cccc(C)c1NC(=O)CNC(=O)Cc1ccc(Br)cc1	-2.94%
COc1ccc(NC(=O)CN2C(=O)COc3ccc(S(=O)(=O)N4CCOCC4)cc32)c(OC)c1	0.4%
C[C@@H]1CN([C@H](C)CO)S(=O)(=O)c2ccc(C#CC3CCCCC3)cc2O[C@H]1CN(C)C(=O)Cc1ccncc1	1.87%
CCCCC(=O)Nc1ccc2c(c1)C(=O)NC2=O	-1.75%

Compound	activation
O=c1[nH]oc(O)c1-c1ncc(C(F)(F)F)cc1Cl	-1.47%
COc1cc(C(=S)NCc2ccccc2)cc(Br)c1O	-4.14%
CCc1ccc(NC(=O)Cn2nnc(C(=O)NCc3ccc4c(c3)OCO4)c2N)cc1	-3.78%
O=C(/C=C/Nc1ccc(S(=O)(=O)Nc2cnc3ccccc3n2)cc1)c1cccnc1	-3.4%
CCOC(=O)Cn1c(=O)oc2cc(S(=O)(=O)NCC3CCCO3)ccc21 (stereo not given)	1.72%
CCOC(=O)C=Cc1ccc(C(=O)OCC)[nH]1	5.25%
COc1ccc(NC(=S)NCc2cccs2)c(OC)c1	-3.29%
O=C(/C=C(O)/C=C/c1ccc(O)cc1)/C=C/c1ccc(O)cc1	156% (active)
CCCCC(=O)N1CC2(C)CN(C(=O)CCCC)CC(C)(C1)C2=O	1.44%
CC(=O)C[C@@H]1OC[C@H](CO)N1S(=O)(=O)c1ccc(C)cc1	4.39%
O=C1C(Sc2cccc(F)c2)=C[C@@]2(O)CC[C@@H](O)[C@]1(Sc1cccc(F)c1)[C@H]2O	-1.89%
O=C(Nc1cccc(Cl)c1)c1cc(S(=O)(=O)N2CCCCC2)c[nH]1	4.63%
Cc1occc(=O)c1OCc1c(Cl)cccc1Cl	-4.28%
Cc1ccccc1N/C(SCc1ccc(Cl)cc1)=C(/C#N)C(N)=O	-7.05%
O=C(Cn1nc(Cc2cccnc2)c2ccccc2c1=O)NCC1CCCO1 (stereo not given)	1.65%
O=C(COc1ccc([N+](=O)[O-])cc1Cl)Nn1cnnc1	-0.29%
CN(C)c1ccc(/C=C2\NC(=S)N(Cc3ccccc3)C2=O)cc1	41.4% (active)
CCN(CC)c1ccc(NC(=O)CN2C(=O)NC3(CCc4ccccc43)C2=O)cc1 (stereo not given)	2.57%
CC(C)C(=O)Nc1ccc2c3c(cccc13)CC2	-5.26%
Cc1ccccc1NC(=S)NC(=O)Cc1ccc(Cl)cc1	25.7% (active)
CCN(CC)CCCC(C)n1c2nc(=O)[nH]c(=O)c-2nc2cc(Cl)ccc21 (stereo not given)	438% (active)
CCOc1ccc(CNC(=O)CCC(=O)N2CCSc3ccccc32)cc1	3.47%
Cc1nc(C(=O)Nc2ccc(Cl)cc2)sc1C1(C)CC(c2ccccc2)=NO1 (stereo not given)	1.09%

Compound	activation
COc1ccc(C(=O)/C=C/Nc2ccccn2)cc1	78% (active)
CC(C)[C@H](NC(=O)N1CC(=O)Nc2ccccc21)C(=O)N[C@@H](Cc1c[nH]c2ccccc12)C(=O)O	1.96%
CCn1cc(C(=O)NCC2COc3ccccc3O2)c2cc(OC)c(OC)cc2c1=O (stereo not given)	1.23%
CC(C[N+](C)(C)C)OC(N)=O (stereo not given)	96.3% (active)
c1ccc2c(c1)OCC(CNc1ncnc3nc[nH]c13)O2 (stereo not given)	108% (active)
CC1CN(c2cc(=O)n(Cc3ccc(F)cc3)c(=O)[nH]2)CC(C)O1 (stereo not given)	1.48%
O=C(O)c1ccn(COc2ccc(Br)cc2)n1	-0.71%
CCCn1c(=O)c2c(C(F)(F)F)cc(-c3cccs3)nc2n(CCC)c1=O	-2.81%
COc1cccc(-c2cnc3c(NC(C)=O)cc(-c4cc(F)ccc4OC)cn23)c1	-1.59%
Cc1ccc(O)c(NC(=S)NC(=O)COc2ccc(Br)cc2)c1	31.2% (active)
COc1ccc(S(=O)(=O)N2CCC(C(=O)NCCC(=O)Nc3ccccc3OC)CC2)cc1	-1.33%
COc1ccc(C)cc1NC(=O)CSc1nnc(CC(=O)Nc2ccccc2F)n1C	-1.92%
COc1ccc(C(=O)NC(Cc2ccc(OC(=O)c3ccc(OC)cc3)cc2)C(=O)O)cc1 (stereo not given)	0.61%
O=c1ccc(S(=O)(=O)N2CCCC2)cn1Cc1nc(-c2ccccc2)no1	-5.43%
CC(=O)Oc1ccc(Cn2c(C)c(C(=O)NCc3ccc(C#N)cc3)sc2=O)cc1	47.2% (active)
CC/C(=N\NC(=O)c1c(C)nc2ccccn12)c1ccc(Cl)cc1	-4.55%
Cc1nc(-c2ccc(Cl)cc2)sc1C1(C)CC(c2ccccc2F)=NO1 (stereo not given)	-0.32%
CCCCCCSc1nsc(N)n1	-2.92%
CCc1ccc(NC(=O)C(C)OC(=O)/C=C/c2cccc([N+](=O)[O-])c2)cc1 (stereo not given)	-0.62%
O=C(COc1ccc(F)cc1)N(CC1=CCS(=O)(=O)C1)c1ccccc1	-3.65%
O=C(NC(=S)Nc1ccc(Cl)cc1Cl)C1CC1	-3.08%
Cc1c(C(=O)NCc2ccc(C#N)cc2)sc(=O)n1Cc1ccc(C(=O)N(C)C)cc1	0.99%
COC(=O)c1c(NC(=O)c2ccccc2F)sc2c1C(C(=O)OC)CC2 (stereo not given)	0.55%

Compound	activation
Cc1cc(=O)oc2c3c(cc(OCC(=O)NCCC(=O)N[C@@H](C)C(=O)O)c12)OC(C)(C)CC3	-2.41%
COc1ccccc1/C=C/CN1CCC(CO)(Cc2ccccc2)CC1	0.17%
CC(=O)OCCC(C)C	1.99%
COc1ccc(C(C[N+](=O)[O-])n2nc(C)cc2C)cc1 (stereo not given)	1.97%
COc1ccc(SCCN2CCN(CC(C)C)CCC2=O)cc1	1.8%
COC(=O)c1sccc1-n1cccc1C(=O)C(=O)N1CCCCC1	-2.31%
Cc1ccccc1C(=O)NCCN=C1NS(=O)(=O)c2ccccc21	-1.12%
Cc1cccc(N=C2NC(=O)CS2)c1C	2.4%
CCn1c(CNc2ccc(OC)cc2)nnc1SCC(=O)c1ccc(OC)cc1	-9.07%
Cc1ccc(C)c(NS(=O)(=O)c2ccc(OCC(=O)NCc3cccnc3)cc2)c1	-1.65%
Cc1ccc(CNC(=O)c2cccc3c2C(=O)c2ccc(N4CCC(C)CC4)cc2S3(=O)=O)cc1	4.93%
Cc1nccn1CCCNC(=O)CC1C(=O)NCCN1Cc1ccc(Cl)c(F)c1 (stereo not given)	-2.66%
COc1ccc(OC)c(CN2C(=O)CCC2(C)c2nnnn2Cc2ccccc2)c1 (stereo not given)	2.06%
CCC(C)C1(C2CCCC2)NC(=O)NC1=O (stereo not given)	-2.24%
Cc1cc(OCC(=O)N(C)c2c(N)n(Cc3ccccc3)c(=O)[nH]c2=O)c(C(C)C)cc1Cl	-1.72%
CC1=CC2=NC(=O)/C(=C/c3coc4ccccc4c3=O)C(=N)N2O1	38.9% (active)
CCOc1ccc(NC(=O)CN(C)C(=O)COc2cccc(CC)c2)cc1OCC	-0.57%
CCN(C(=O)COC(=O)c1cc(NS(=O)(=O)c2ccc(Cl)c([N+](=O)[O-])c2)ccc1O)C1CCCCC1	2.95%
O=c1[nH]cnc(O)c1C(c1ccc(F)cc1)c1c(O)nc[nH]c1=O	0.85%
Nc1ccc2c(c1)C(=Cc1cccnc1)c1ccccc1-2	-7.37%
CNC(=O)C1CN(C(=O)c2cccc(S(=O)(=O)N3CCc4ccccc43)c2)c2ccccc2O1 (stereo not given)	2.34%
